The values below are quoted from earlier work in PubChem BioAssay AID977611.

A word on the Kd: it is the constant that tells how readily two partners part at equilibrium.

The campaign covered roughly 3,900 compounds. About 3,900 (100%) were called active. The limit is not given here; nearly all actives have Kd up to about 4200 µM. So high a share suggests a set chosen from earlier hits. The list shows a part of the results. Numbered stars: 1 amine (or outer) side, 2 acyl side, 3 side chain; on linkers, the order of the positions; unused ones are H or OH. Where a SMILES comes first, the peptide text is derived from it. Non-standard residues stand in square brackets, D forms with d. Square brackets hold non-standard residues; d marks the D form. Residues, ends and D or L forms follow the SMILES beside them. Peptide text beside a SMILES is read from it. [ ]: non-standard residue; d: D form. Lys(Me3) = C[N+](C)(C)CCCC[C@H](N)C(=O)O; Orn(CH(NH2)2) = NC(N)NCCC[C@H](N)C(=O)O; X1 = CNC(NC)NCCC[C@H](N[*:1])C(=O)[*:2]; Abu = CC[C@H](N)C(=O)O

A short description of this data set: PubChem AID 977611. Particulars: PDB protein-ligand complexes, literature Kd.

`CC(C)C[C@H](NC(=O)[C@H](CCC(N)=O)NC(=O)CNC(=O)[C@H](CCC(N)=O)NC(=O)[C@@H]1CCCN1C(=O)[C@H](CC(C)C)NC(=O)[C@@H]1CCCN1C(=O)[C@H](CCC(=O)O)NC(=O)[C@@H]1CCCN1C(=O)[C@@H](N)CC(C)C)C(=O)N[C@H](C(=O)N[C@@H](C)C(=O)N[C@@H](Cc1ccc(O)cc1)C(=O)O)[C@@H](C)O`: the Kd is, setting by setting: (protein: HLA class I histocompatibility antigen(HLA-B*3501), PDB entry 1zhk) 35.2 µM (active); (protein: HLA class I histocompatibility antigen(HLA-B*3508), PDB entry 1zhl) 9.9 µM (active).
On to `CC(C)C[C@H](NC(=O)[C@@H](NC(=O)[C@H](C)NC(=O)[C@H](Cc1ccc(O)cc1)NC(=O)[C@H](C)NC(=O)[C@@H]1CCCN1C(=O)[C@@H]1CCCN1C(=O)[C@@H]1CCCN1C(=O)[C@H](C)NC(=O)[C@@H](N)[C@@H](C)O)[C@@H](C)O)C(=O)NCC(=O)O` (H-TAPPPAYATLG-OH), for which the Kd (protein: E3 ubiquitin-protein ligase NEDD4, PDB entry 2m3o) is 5 µM (active).
In the case of H-DDDEDGYNPYTL-OH, the Kd (protein: CTD interacting domain of Protein NRD1, PDB entry 2mow) is 1.09 µM (active).
Consider `CC[C@H](NC(=O)[C@@H](NC(=O)[C@H](CC(C)C)NC(=O)[C@H](CC(=O)O)NC(=O)[C@H](CCC(N)=O)NC(=O)[C@H](CCC(=O)O)NC(=O)[C@@H](NC(=O)[C@@H]1CCCN1C(=O)[C@@H]1CCCN1C(=O)[C@@H](N)CC(C)C)[C@@H](C)O)[C@@H](C)O)C(=O)N[C@@H](CC(C)C)C(=O)N[C@@H](CC(C)C)C(=O)N[C@@H](C)C(=O)N[C@@H](CCC(=O)O)C(=O)O` (H-LPPTEQDLT[Abu]LLAE-OH), for which, for the setting “protein: nuclear coactivator 1 (NCoA-1) PAS-B domain, PDB entry 1oj5”, the Kd is 0.8 µM (active).
On to H-QAQGPPYPTYPGY-OH, for which the Kd (protein: ESCRT and ALIX binding region (EABR), PDB entry 3e1r) was 1.5 µM (active).
Take `C[C@H](N)C(=O)N[C@@H](CCCNC(N)N)C(=O)N[C@@H](CCCC[N+](C)(C)C)C(=O)N[C@@H](CO)C(=O)N[C@@H](C)C(=O)NCC(=O)N[C@@H](C)C(=O)N[C@@H](C)C=O` (H-A[Orn(CH(NH2)2)][Lys(Me3)]SAGAA-aldehyde): the Kd (protein: Polycomb protein EED residues 77-441, PDB entry 3iiy) is 16 µM (active).
In the case of `CNC(NC)NCCC[C@H](NC(=O)[C@H](C)N)C(=O)N[C@H](C(=O)N[C@@H](CCCC[N+](C)(C)C)C(=O)N[C@@H](CCC(N)=O)C(=O)N[C@H](C(=O)N[C@@H](C)C(=O)N[C@@H](C)C(=O)N[C@@H](C)C(N)=O)[C@@H](C)O)[C@@H](C)O` (H-A[X1]T[Lys(Me3)]QTAAA-NH2), the Kd (protein: RAG2-PHD, PDB entry 2v87) is 25.1 µM (active).
Take `C[C@H](N)C(=O)N[C@@H](CCCN=C(N)N)C(=O)N[C@H](C(=O)N[C@@H](CCCC[N+](C)(C)C)C(=O)N[C@@H](CCC(N)=O)C(=O)N[C@H](C(=O)N[C@@H](C)C(=O)N[C@@H](CCCNC(N)=[N+](C)C)C(=O)N[C@@H](CCCCN)C(=O)O)[C@@H](C)O)[C@@H](C)O`: where the note is “protein: human Spindlin1, PDB entry 4mzf”, the Kd is 0.045 µM (active).
For `C[C@H](N)C(=O)N[C@@H](CCCN=C(N)N)C(=O)N[C@H](C(=O)N[C@@H](CCCC[N+](C)(C)C)C(=O)N[C@@H](CCC(N)=O)C(=O)N[C@H](C(=O)N[C@@H](C)C(=O)O)[C@@H](C)O)[C@@H](C)O` (H-ART[Lys(Me3)]QTA-OH), the Kd (protein: human Spindlin1, PDB entry 4mzh) is 0.066 µM (active).
With `C[C@H](N)C(=O)N[C@@H](CCCNC(N)N)C(=O)N[C@@H](CCCC[N+](C)(C)C)C(=O)N[C@@H](CO)C(=O)N[C@@H](C)C(=O)O` (H-A[Orn(CH(NH2)2)][Lys(Me3)]SA-OH), for the setting “protein: Polycomb protein EED residues 77-441, PDB entry 3iiw”, the Kd is 36.4 µM (active).
In the case of `C[C@H](N)C(=O)N[C@@H](CCCNC(N)N)C(=O)N[C@H](C(=O)N[C@@H](CCCC[N+](C)(C)C)C(=O)N[C@@H](CCC(N)=O)C(=O)N[C@H](C(=O)O)[C@@H](C)O)[C@@H](C)O` (H-A[Orn(CH(NH2)2)]T[Lys(Me3)]QT-OH), the Kd (protein: bromodomain PHD finger transcription factor, PDB entry 2f6j) is 2.7 µM (active).
`C[C@H](N)C(=O)N[C@@H](CCCNC(N)N)C(=O)N[C@H](C(=O)N[C@@H](CCCC[N+](C)(C)C)C(=O)N[C@@H](CCC(N)=O)C(=O)N[C@H](C(=O)N[C@@H](C)C(=O)O)[C@@H](C)O)[C@@H](C)O` (H-A[Orn(CH(NH2)2)]T[Lys(Me3)]QTA-OH): the Kd by setting is: (protein: Histone-lysine N-methyltransferase MLL5, PDB entry 4l58) 21 µM (active); (protein: Inhibitor of growth protein 5, PDB entry 3c6w) 2.4 µM (active); (protein: Jumonji domain-containing protein 2A, PDB entry 2gfa) 10.4 µM (active).
Take `CN(C)S(=O)(=O)c1ccsc1`: the Kd is, setting by setting: (protein: Pantothenate synthetase (T2A, E77G mutation), PDB entry 4efk) 3200 µM (active); (protein: Pantothenate synthetase (T2A, E77G mutation), PDB entry 4g5y) 1700 µM (active).
Consider `CC1(C)NC(N)NC(N)N1c1ccc(Cl)cc1` (stereo not given), for which, under “protein: Dihydrofolate reductase, PDB entry 4kne”, the Kd is 1.26 µM (active).
Take `CC(=O)NCCCCNc1ncnc2c1ncn2[C@@H]1O[C@H](CN(CCCNC(=O)Nc2ccc(C(C)(C)C)cc2)C(C)C)[C@@H](O)[C@H]1O`: the Kd (protein: Histone-lysine N-methyltransferase, H3 lysine-79 specific DOT1L, PDB entry 4wvl) is 0.131 µM (active).
As for `CCCCC/C=C\C\C=C/C=C/C=C/C[C@@H](O)CCCC(=O)O`, the Kd (protein: Tablysin 15, PDB entry 3u3u) was 0.133 µM (active).
For `CC(C)C[C@H](NC(=O)[C@H](CC(=O)O)NC(=O)[C@H](CO)NC(=O)[C@H](Cc1ccccc1)NC(=O)[C@@H](NC(=O)[C@@H](N)CCC(=O)O)[C@@H](C)O)C(=O)N[C@@H](Cc1c[nH]c2ccccc12)C(=O)N[C@@H](CCCCN)C(=O)N[C@@H](CC(C)C)C(=O)N[C@@H](CC(C)C)C(=O)N1CCC[C@H]1C(=O)O`, the Kd by setting is: (protein: E3 ubiquitin-protein ligase Mdm2 (E69A, K70A mutation), PDB entry 4hfz) 1.9 µM (active); (protein: human-mimic Mdm4 protein, PDB entry 2z5t) 2.4 µM (active).
Take `CC[C@H](N)C(=O)N[C@H](C(=O)N[C@@H](Cc1ccccc1)C(=O)N[C@@H](CO)C(=O)N[C@@H](CC(=O)O)C(=O)N[C@@H](CC(C)C)C(=O)N[C@@H](Cc1c[nH]c2ccccc12)C(=O)N[C@@H](CCCCN)C(=O)N[C@@H](CC(C)C)C(=O)N[C@@H](CC(C)C)C(=O)N1CCC[C@H]1C(=O)O)[C@@H](C)O` (H-[Abu]TFSDLWKLLP-OH): the Kd (protein: native Mdm4 protein, PDB entry 2z5s) is 2.2 µM (active).
For the compound `C[C@H](N)C(=O)N[C@@H](CO)C(=O)N[C@@H](CCCN=C(N)N)C(=O)N[C@@H](Cc1c[nH]c2ccccc12)C(=O)N[C@@H](CC(=O)O)C(=O)N[C@@H](CCC(=O)O)C(=O)N[C@H](C(=O)N1CCC[C@H]1C(=O)O)[C@@H](C)O` (H-ASRWDETP-OH), the Kd (protein: RNA-binding protein 39 CAPER-alpha, PDB entry 4oz1) was 2.4 µM (active).
For the compound `C[C@H](NC(=O)[C@H](CCCNC(N)N)NC(=O)[C@@H](N)CCCCN)C(=O)N[C@@H](CO)C(=O)N[C@@H](CCCNC(N)N)C(=O)N[C@@H](Cc1c[nH]c2ccccc12)C(=O)N[C@@H](CC(=O)O)C(=O)N[C@@H](CCC(=O)O)C(=O)N[C@H](C(=O)N1CCC[C@H]1C(=O)O)[C@@H](C)O` (H-K[Orn(CH(NH2)2)]AS[Orn(CH(NH2)2)]WDETP-OH), the Kd (protein: Splicing factor 45(SPF45-UHM), PDB entry 2peh) is 1.1 µM (active).
